An excerpt weighted towards active compounds, which were near 3.1% of everything screened.
ATG4B inhibitor: ATG4B (human) cysteine protease inhibition. Q9Y4P1. ATG4B cleavage of LC3-PLA2, NBD-HPC fluorescence, 1 h. inhibition, % at 8.33 µM. hit rate 0.51% among 340,000. AID 504462; in the data active = inhibition above about 40%
SUMO Mot1 rescue: SUMOylation pathway inhibition by Mot1-301 growth rescue | S. cerevisiae Mot1-301 growth rescue, ATP luminescence, 38.5C; percent above DMSO median, 100 means doubled | growth rescue, % at 18.8 µM | hit rate 1% among 320,000 | AID 2716;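 active = every valid replicate shows activation above 250% relative to neutral control wells; inactive = the rest, any valid replicate at or below 250%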
Calb FLC: C. albicans growth modulation with fluconazole; C. albicans CaCi-2 (fluconazole-resistant clinical isolate) + fluconazole, Alamar Blue growth, 48 h; growth inhibition, % (no concentration beside the values); hit rate 0.57% among 300,000; AID 1979;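 active = growth inhibition above about 58% in most replicates, limit read from the data, passing the limit was not always enough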;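 note: all wells also contain fluconazole at 8 µg/ml as a sub-toxic cotreatment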
NadD inh: inhibitors of Staphylococcus aureus NadD | inhibition, % at 20 µM | hit rate 0.78% among 360,000 | purified NadD enzyme, colorimetric absorbance read-out; in the data active = inhibition above about 26%
FAS-TE inh: FAS thioesterase (human) inhibition | recombinant FAS-TE, OMFH fluorogenic substrate, fluorescence endpoint | inhibition, % at 15 µM | hit rate 0.67% among 360,000;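 active = compounds whose normalised, plate-corrected inhibition of enzyme fluorescence in the single-dose primary screen is 50% or more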
NadD inh conf: NadD (S. aureus) inhibition, single concentration confirmation | shares compounds with NadD inh | purified S. aureus NadD, colorimetric enzyme assay | inhibition, % at 20 µM | hit rate 13% among 2,000; in the data active = inhibition mostly above about 42%, no sharp cut-off; inactive = mostly below about 42%
Each line names hits and unclear results; the compound was inactive in the other large screens (follow-up assays come after a bar, where shown).

Oc1c(Br)cc(/C=N/Nc2ccc(Cl)nn2)cc1Br	none
O=C1c2ccccc2C(=O)N1CCc1c(-c2[nH]c3ccccc3c2CCN2C(=O)c3ccccc3C2=O)[nH]c2ccccc12	NadD inh 31.1 (no result: SUMO Mot1 rescue, Calb FLC) | NadD inh conf inactive
COc1cccc2sc(=NC(=O)CS(=O)(=O)c3ccc(F)cc3)n(C)c12	none
CCCN1CCN(CCCNC(=O)Cn2nc(C)n3c(cc4cc(F)ccc43)c2=O)CC1	none
COc1ccc2cc(C(=O)Nc3ccc(O)cc3)sc(=O)c2c1OC	none
CNc1ccc(Br)cc(C(=O)/C=C/c2cccc(Cl)c2Cl)c1=O	NadD inh 48.7 (no result: SUMO Mot1 rescue, Calb FLC) | NadD inh conf inactive
Cc1c(Cl)c([N+](=O)[O-])nn1CCCC(=O)N1CCN(c2ccccc2)CC1	none
O=C(CN(C(=O)CNC(=O)c1cccs1)c1ccc(F)cc1)NC1CCCC1	none
Cc1ccccc1Nc1n[nH]c(=S)s1	none (no result: ATG4B inhibitor, SUMO Mot1 rescue, Calb FLC)
O=C(NC(=S)Nn1cnc2c(cnn2-c2ccccc2)c1=O)c1ccc(Oc2ccccc2)cc1	NadD inh 42.0 | NadD inh conf inactive
CCOC(=O)C(CC(=O)c1ccccc1)CC(=O)c1ccccc1	none
c1cc2c3c(cccc3c1)NC1(CCCCCC1)N2	none
CC(C)(C)S(=O)N1Cc2cc(C(=O)Nc3ccc(-c4ccccc4)cc3)nc(-c3cccc(-c4cc5ccccc5o4)c3)c2[C@@H]1CCO (stereo not given in full)	NadD inh 35.3 (no result: ATG4B inhibitor, SUMO Mot1 rescue, Calb FLC) | NadD inh conf inactive
COc1cc(C(=O)NCC(=O)N/N=C/c2ccc(-c3cccc([N+](=O)[O-])c3)o2)cc(OC)c1OC	none
Cc1nn(-c2ccc(Cl)cc2)c(Cl)c1/C=N/NC(=O)c1ccc(NS(=O)(=O)c2cccs2)cc1	NadD inh 41.3 | NadD inh conf 62.8
CCN(CC)S(=O)(=O)c1cccc(NC(=O)C2SC(=Nc3ccc(C)cc3C)C(C(=O)NCC3CCCO3)=C2N)c1 (stereo not given)	NadD inh 37 (no result: SUMO Mot1 rescue) | NadD inh conf inactive
Cc1ccnc(NS(=O)(=O)c2ccc(NC(=O)c3cc(-c4ccc(Br)cc4)nc4ccccc34)cc2)n1	NadD inh 73.5 | NadD inh conf 46.2
CCOc1ccc(Nc2nnc(SCc3nc4ccccc4c(=O)[nH]3)s2)cc1	none
CCOC(=O)c1c(NC(=O)CSc2nnc(-c3c[nH]c4ccccc34)n2C)sc2c1CCCC2	NadD inh 33 | NadD inh conf inactive
COc1ccc([N+](=O)[O-])cc1NC(=O)Cc1ccc(C)cc1	none
COc1cccc(C(=O)N(C)c2nnc(-c3ccncc3)s2)c1	none
CCOc1ccc(CCN2C(=S)N([C@@H](Cc3ccc(O)cc3)CN3CCCC3CN3C(=S)NC[C@@H]3Cc3ccc(O)cc3)C[C@@H]2CC(C)C)cc1 (stereo not given in full)	NadD inh 43.2 (no result: ATG4B inhibitor, SUMO Mot1 rescue, Calb FLC) | NadD inh conf inactive
COc1cc(NC(=O)c2cc3ccccc3cc2O)c(OC)cc1Cl	none
CN1CCc2c(sc(/N=C/c3c[nH]c4ccccc34)c2C#N)C1	NadD inh 44.0 | NadD inh conf inactive
NS(=O)(=O)c1ccc(N/N=C/c2cn(-c3ccccc3)nc2-c2cccs2)c([N+](=O)[O-])c1	NadD inh 36.3 | NadD inh conf inactive
O=C(Nc1cc(C(F)(F)F)ccc1N1CCOCC1)C1CCCO1 (stereo not given)	none (no result: Calb FLC)
C[C@@H]1CCCCO[C@H](CN(C)C(=O)Nc2ccc(C(F)(F)F)cc2)[C@@H](C)CN([C@H](C)CO)C(=O)c2cc(NC(=O)c3ccncc3)ccc2O1	NadD inh 35.0 (no result: ATG4B inhibitor, SUMO Mot1 rescue, Calb FLC) | NadD inh conf inactive
Cc1ccc(C(=O)Nc2nnc(S(=O)(=O)N3CCCCCC3)s2)cc1	none
COc1cc(/C=C(\C#N)c2nc(-c3cc4ccccc4oc3=O)cs2)ccc1O	NadD inh 50 | NadD inh conf inactive
O=C(c1cc(COc2ccc(F)cc2Cl)on1)N1CCc2sccc2C1	none
COc1ccccc1NC(=O)c1sc2ncn(CC(=O)Nc3ccccc3)c(=O)c2c1C	NadD inh 30 | NadD inh conf inactive
O=C(N/N=C/c1ccoc1)c1cccc(OC(F)(F)C(F)F)c1	none
Cc1ccc(N2CC(O)(c3cccs3)[N+]3=C2CCCC3)cc1 (stereo not given)	none
FC(F)(F)c1ccccc1Cc1c(-c2ccc(Cl)cc2)nc2c3ccccc3ccn12	NadD inh 33.1 (no result: ATG4B inhibitor, SUMO Mot1 rescue, Calb FLC) | NadD inh conf inactive

Source: PubChem (several laboratories)
